Common to all, as to format: functional
For experiment [1], the system named is Plasmodium falciparum. Kind of experiment: GSK_TCMDC: Inhibition of Plasmodium falciparum 3D7 in whole red blood cells, using parasite LDH activity as an index of growth. Test compounds present at 2uM.
For experiment [2], the system named is Plasmodium falciparum. Kind of experiment: GSK_TCMDC: Inhibition of Plasmodium falciparum Dd2 in whole red blood cells, using parasite LDH activity as an index of growth. Test compounds present at 2uM.
The test system of experiment [3] is HepG2. Briefly: GSK_TCMDC: Percent inhibition of human HepG2 cell line. Test compounds present at 10uM.

Turning to `CCCNC(=O)c1cncc(-c2ccc(CNC(CC)c3ccccc3)cc2)c1.O=C(O)C(F)(F)F` (stereo not given), the Inhibition – broadly, how much of the control response was suppressed – in experiment [1] is 92%; in experiment [2], 1%; in experiment [3], 20%.
Turning to `COc1ccccc1N1CCN(C(C(=O)NCc2ccc(C)cc2)c2ccc(C)cc2)CC1` (stereo not given), the Inhibition in experiment [1] came to 92%; in experiment [2], 79%; in experiment [3], 12%.
The like results for `Cl.c1ccc2ncc(CNCCCCCCCCNCc3cnc4ccccc4c3)cc2c1` were, in that order, 88%, 4% and 8%.
For `O=C(NCCN1CCCC1)c1ccc(-c2cccc(-c3nc4cc(F)ccc4[nH]3)c2)cc1`, the Inhibition in experiment [1] came to 100%; in experiment [2], 2%; in experiment [3] it was 29%.
For the compound `Cc1cc(-c2nc3cc(C(=N)N)ccc3[nH]2)c(C)cc1-c1nc2cc(C(=N)N)ccc2[nH]1.Cl`, the Inhibition stood at 96% in experiment [1], 97% in experiment [2] and 0% in experiment [3].
For `Cl.Clc1ccc(CNCCCCCCCNCc2ccc(Cl)c(Cl)c2)cc1Cl`, the Inhibition in experiment [1] is on record as 99%; in experiment [2], 49%.
Turning to `Cl.N=C(N)Nc1nc(-c2ccc(NC(=N)N3CCC[C@H]3CN3CCCC3)cc2)cs1`, the values for the Inhibition in experiment [1], in experiment [2] and in experiment [3] were 82%, 66% and 6%, respectively.
Turning to `CC(C)(C)c1ccccc1SC1=C(O)CC2(CCNCC2)OC1=O.Cl`, the results for the Inhibition in experiment [1], in experiment [2] and in experiment [3] were 99%, 0% and 0%, respectively.
In the case of `Cc1ccc(-n2c(Cc3cccc4ccccc34)nnc2SCCC#N)c(C)c1`, the results for the Inhibition in experiment [1], in experiment [2] and in experiment [3] were 95%, 98% and 0%, respectively.
In the case of `Cc1nc2nc(N)nc(N)c2c(C)c1Cc1ccccc1Br.Cl`, the Inhibition in experiment [1] was 92%; in experiment [2] it was 2%; in experiment [3] it was 65%.
`Cc1nc2nc(N)nc(N)c2c(C)c1Cc1ccc(N)cc1.Cl`: the Inhibition is recorded as 97% in experiment [1] and 0% in experiment [2].
For `CCC/C=C/c1c(CNCCCNc2cc(=O)c3ccccc3[nH]2)sc(CC)c1Br.Cl`, the Inhibition in experiment [1] was 88%; in experiment [2], 71%; in experiment [3], 8%.
With `CN(C)CC(=O)Nc1cccc(Nc2nccc(NCC(O)c3ccccc3)n2)c1` (stereo not given), the Inhibition is on record as 100% in experiment [1], 3% in experiment [2] and 30% in experiment [3].
On to `COc1ccc(CN(C)CCCCc2ccc(NC(=O)COc3cccc4sc5ccccc5c(=O)c34)cc2)cc1OC.O=C(O)C(=O)O`, for which the Inhibition in experiment [1] amounted to 100%; in experiment [2] it was 84%; in experiment [3], 26%.
With `COc1ccc(CNC2Cc3ccccc3C2)cc1-c1ccc(S(=O)(=O)NCc2ccccc2)s1.O=C(O)C(F)(F)F`, the Inhibition is 97% in experiment [1], 25% in experiment [2] and 22% in experiment [3].
As for `COc1cc2nc(N3CCN(C(=O)c4cccc(I)c4)CC3)nc(N)c2cc1OC`, the Inhibition in experiment [1] was 88%; in experiment [2], 26%; in experiment [3] it was 11%.
In the case of `COc1ccc(Cc2cnc(N)nc2N)cc1OCCCOc1ccccc1`, the Inhibition came to 91% in experiment [1] and 4% in experiment [2].
As for `CS(=O)(=O)c1ccccc1CNC(=O)c1ccc(-c2ccc(-c3nc4cc(C(F)(F)F)ccc4[nH]3)s2)cc1`, the Inhibition in experiment [1] was 96%; in experiment [2] it was 76%; in experiment [3], 90%.
The like results for `Oc1ccc(Nc2ccnc3cc(Cl)ccc23)cc1` were, in that order, 100%, 97% and 0%.
Turning to `Nc1cccc(CNCc2cccc(-c3ccc(-c4nc5ccccc5[nH]4)s3)c2)c1.O=C(O)C(F)(F)F`, the Inhibition in experiment [1] came to 100%; in experiment [2], 90%; in experiment [3], 8%.
The like results for `C[C@H](Cc1ccc(S(=O)(=O)c2ccc(C[C@@H](C)NC[C@H](O)c3cccc(Cl)c3)cc2)cc1)NC[C@H](O)c1cccc(Cl)c1.Cl` were, in that order, 99%, 98% and 100%.
`Cc1cccc(Cn2c(C(N)=O)nn(-c3ccc([N+](=O)[O-])cc3C#N)c2=S)c1`: the Inhibition in experiment [1] came to 100%; in experiment [2] it was 48%; in experiment [3], 1%.
As to `O=C(NCCc1ccccc1F)c1cc(Br)cc(N2CCN(c3ccncc3)CC2)c1.O=C(O)C(F)(F)F`, the values for the Inhibition in experiment [1], in experiment [2] and in experiment [3] were 97%, 67% and 29%, respectively.
The like results for `O=C(C=Cc1ccc(Cl)c(Cl)c1)NCCCCCN1CCC(CCNC(=O)C(c2ccccc2)c2ccccc2)CC1` were, in that order, 90%, 43% and 61%.
The like results for `O=C(Nc1cccc(-c2ccc(CN3CCCC3)cc2)c1)c1cccc(F)c1.O=C(O)C(F)(F)F` were, in that order, 99%, 17% and 20%.
The like results for `CCN1CCC(N(Cc2ccc(-c3ccc(C(F)(F)F)cc3)o2)C(=O)Cn2c(CCc3cccc(F)c3F)nc(=O)c3ccccc32)CC1.O=C(O)C(O)C(O)C(=O)O` were, in that order, 91%, 88% and 45%.
As to `CCCCCN1CCCN(Cc2cccc(NC(=O)c3cc4ccccc4s3)c2)CC1.O=C(O)C(F)(F)F`, the Inhibition in experiment [1] is 99%; in experiment [2] it was 30%; in experiment [3] it was 29%.
Take `CCCCCCCN(CCCCCCC)CCCC(=O)Nc1ccnc2ccc(OC)cc12.O=C(O)C(=O)O`: the Inhibition in experiment [1] came out at 100%; in experiment [2], 98%; in experiment [3], 43%.
On to `COc1cccc(Nc2nc(Nc3cccc(C#N)c3)cc(C(F)(F)F)n2)c1`, for which the Inhibition in experiment [1] worked out at 99%; in experiment [2], 45%; in experiment [3], 15%.
Take `Cc1nc2ccccc2c(=O)n1NCc1ccc(Cl)c(Cl)c1`: the results for the Inhibition in experiment [1], in experiment [2] and in experiment [3] were 96%, 92% and 12%, respectively.
The like results for `Cc1cc(Nc2ccc(OCc3ccccc3Cl)cc2)c2cc(Cl)ccc2n1.Cl` were, in that order, 100%, 58% and 33%.

Source of the values: ChEMBL document CHEMBL1157539, “Thousands of chemical starting points for antimalarial lead identification” (Nature, 2010).
